Screening data (PubChem)
The list is not random: actives were taken first. Their share in the collection is about 1.5%.
Coupling enz: counter-screen for Giardia aldolase inhibitors: coupling enzyme system; 0.67% of 290,000 active; coupling enzyme system counterscreen, AmpLite Red fluorescence; AID 2472; activity change, negative = inhibition, % at 58.2 µM, hits read low; in the data active = activity change below about -30%
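Counterscreen lacking aldolase: glyceraldehyde-3-phosphate coupling-enzyme reagent preincubated 10 min at RT with compound (at 57.5 uM final), then substrate/coupling system with AmpLite Red added; fluorescence read at 525/598 nm after 20 min RT.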
USP1 inh: inhibitors of human USP1/UAF1 deubiquitinase. AID 743255. 0.23% of 390,000 active. O94782. recombinant USP1/UAF1, Ub-Rhodamine cleavage fluorescence. Potency, µM (highest dose often 57.1 µM), without a hit: at the highest dose activity change, negative = inhibition, actives largely listed as inhibitors; note: potency is the fitted concentration of half-maximal effect; nearly all actives have a fitted effect of over 60% in size
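High-throughput fluorogenic screen: 1nM USP1/UAF1 complex, Ub-Rho substrate 150nM final, 50mM HEPES pH 7.8 with 0.5mM EDTA, 0.1 mg/ml BSA, 1mM TCEP and 0.01% Tween-20.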
GALK inhibitor: blocks human galactokinase activity. P51570. 0.007% of 270,000 active. Potency, µM (top dose mostly 57.5 µM), inactives show top-dose activity change, negative = inhibition, actives largely listed as inhibitors. Purified GALK, Kinase-Glo residual ATP luminescence; note: potency is the fitted concentration of half-maximal effect
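Human GALK (5 nM) with 35 uM ATP and 100 uM galactose in 20 mM HEPES pH 8.0, 5 mM MgCl2, 60 mM NaCl, 1 mM DTT, 0.01% BSA. After 1 h at room temperature, leftover ATP was read by Kinase-Glo Plus luminescence.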
TrxR1 substrate: rat thioredoxin reductase 1 substrate activity; purified TrxR1 substrate turnover, NADPH consumption readout; O89049; 0.01% of 390,000 active; Potency, µM (highest dose often 114 µM), for the others: at the highest dose activity change, negative = substrate turnover; AID 588456; note: potency is the fitted concentration of half-maximal effect; nearly all actives have a fitted effect of over 50% in size
Target sequence (O89049 whole entry, looked up): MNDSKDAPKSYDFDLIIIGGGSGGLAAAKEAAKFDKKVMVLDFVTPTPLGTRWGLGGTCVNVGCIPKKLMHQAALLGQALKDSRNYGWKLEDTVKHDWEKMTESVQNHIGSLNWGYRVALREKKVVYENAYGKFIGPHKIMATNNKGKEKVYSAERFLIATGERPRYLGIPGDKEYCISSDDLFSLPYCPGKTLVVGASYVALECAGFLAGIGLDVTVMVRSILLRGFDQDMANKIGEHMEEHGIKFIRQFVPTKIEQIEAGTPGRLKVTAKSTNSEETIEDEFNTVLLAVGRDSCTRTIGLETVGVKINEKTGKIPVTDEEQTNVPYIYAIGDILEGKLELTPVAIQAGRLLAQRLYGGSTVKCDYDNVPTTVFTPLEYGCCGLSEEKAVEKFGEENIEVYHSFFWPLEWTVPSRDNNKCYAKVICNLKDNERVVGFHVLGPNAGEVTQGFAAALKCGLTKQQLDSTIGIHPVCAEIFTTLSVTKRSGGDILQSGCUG
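Rat TrxR1, dispensed at 90 nM, was prereduced with 400 uM NADPH (final) for 5 min at ~22 deg C, then incubated with compound 15 min before 400 uM selenite. A first-read NADPH fluorescence drop versus no-compound background flagged substrates.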
rTrxR1 inhibitor: rat TrxR1 inhibition; Potency, µM (top dose mostly 114 µM), for inactives: at the highest dose activity change, negative = inhibition, most hits filed as inhibitors; recombinant rTrxR1, NADPH fluorescence consumption, selenite substrate; 1% of 390,000 active; note: potency is the fitted concentration of half-maximal effect; nearly all actives have a fitted effect of over 65% in size
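Rat TrxR1 (90 nM in the dispensed reagent) was pre-reduced with 400 uM NADPH for 5 min at room temperature, then incubated with compound for 15 min. After 400 uM selenite was added, NADPH fluorescence (Ex 340/Em 450 nm) was followed for 8 min.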
* = called active by the depositor; ? = inconclusive; · = no result shown; ! = a repeat was not active; [ ] = another dose, or the depositor's remark. Unless noted, calls come from the whole dose curve; as a rule, active = well fitted curve in the direction sought with a large enough effect; inconclusive = small, poorly fitted or top-dose-only effect, or another doubt; inactive = no such curve, though single readings can be large; an effect the other way counts as inactive or inconclusive. % is set by controls: 0 for no effect and ±100 for the full control effect.

SMILES | Coupling enz | USP1 inh | GALK inhibitor | TrxR1 substrate | rTrxR1 inhibitor
O=[N+]([O-])c1cc([N+](=O)[O-])c2nonc2c1Nc1ccccc1O | 2 | ? | -2% | -14% | -22%
CC(C)c1ccc(S(=O)(=O)c2cc3cc(Br)ccc3oc2=O)cc1 | 2 | -20% | 0% | 8%[57.1 µM] | -42%
COC(=O)C1=C(O)/C(=C\c2cc(C)n(-c3ccc(F)cc3)c2C)N=C1C | -30 | -25% | -1% | -9%[57.1 µM] | 18µM*
O=C1C=C(O)c2[nH]c(=O)ccc2C1=O | · | 25µM* | · | -10%[57.1 µM] | -12%[57.1 µM]
COc1c([N+](=O)[O-])ccc(N)c1N | · | · | · | -11% | 4%
Cc1c(C#N)c(=O)c(-[n+]2ccccc2)c([S-])n1-c1ccc(Cl)cc1 | -1 | -11% | -2% | 3% | 50µM*
O=C(NC(=S)Nc1ccc(S(=O)(=O)Nc2nccs2)cc1)c1ccccc1 | 5 | -3% | 1% | -14% | 40µM*
O=c1nc2s/c(=C\c3ccc(-c4ccccc4[N+](=O)[O-])o3)c(=O)n2nc1-c1ccccc1 | -50* | ? | 0% | 6% | 21%
CC1(C)CC(=O)C2=C(C1)NC(Nc1nc3ccccc3o1)=NC2c1ccccc1 (stereo not given) | · | · | · | 12% | 12%
CC12CN3CC(C)(CN(C1)C3c1ccc3ccccc3c1O)C2=O (stereo not given) | -48* | -23% | 2% | -7% | -6%
CCCOC(=O)c1ccc(-c2ccc(C=O)o2)cc1 | 1 | -1% | 0% | 74% | 32µM*
Cc1ccc(C(=O)Nc2nc(-c3ccco3)c(-c3ccco3)s2)o1 | · | -10% | · | -7% | 25µM*
N#CC(C#N)=C1C=C2C=C(N3CCCCCC3)CCC2CC1 (stereo not given) | -2 | 4µM* | -3% | -17% | -17%
CCCc1nnc(NC(=O)c2nc(S(=O)(=O)Cc3cccc(C)c3)ncc2Cl)s1 | · | -24% | 4% | 9% | ?
C/C=C1\COC(C(=O)NCCN2CCCC2)(C(F)(F)F)C=C1C=C1CCCCC1 (stereo not given) | 3 | -14% | · | -2% | 7%
CC(C)(C)n1ncc2c(=O)n(Cc3ccc(C(F)(F)F)cc3)cnc21 | · | · | · | -7% | -18%
Cc1cc2nc3c(=O)[nH]c(=O)nc-3n(CC(O)C(O)C(O)CO)c2cc1C (stereo not given) | -33*! | · | · | · | ·
COc1cccc(CCNC(=O)C2CCC(=O)N(Cc3cccc(OC)c3)C2)c1 (stereo not given) | 6 | -25% | 4% | 4% | 20%
O=C(NC(=S)NCc1ccc(F)cc1)c1ccccc1 | -1 | -10% | · | -13% | 13µM*
C#CCOCCOCCOCCNc1nc(N2CCN(C(=O)[C@H](CCCCN)n3cc(CC(C)O)nn3)CC2)nc(N2CCN(C(=O)[C@H](Cc3ccc(O)cc3)n3cc(CCO)nn3)CC2)n1 (stereo not given in full) | · | -25% | · | 3% | 28%
O=C(N/N=C/c1ccc([N+](=O)[O-])s1)c1ccccc1Br | · | -23% | -5% | -2% | 20µM*
COc1ccc2[nH]c(C)c(C(=O)CN3CCN(C(=O)c4ccco4)CC3)c2c1 | 3 | -12% | 2% | -3% | 28µM*
C/C=C\C1=C(CO)C(=O)[C@@H]2OC2C1=O (stereo not given in full) | -21 | · | · | · | ·
CCc1c2c(nc3ccc(OC)cc13)-c1nc3ccccc3c(=O)n1C2 | -1 | · | · | 60% | 50%[57.1 µM]
O=C(Nc1ccc(N2CCCC2)cc1)C(Cl)c1ccccc1 (stereo not given) | -12 | -23% | 3% | -3% | 16µM*
SMILES | Coupling enz | USP1 inh | GALK inhibitor | TrxR1 substrate | rTrxR1 inhibitor
CC[C@H](C)[C@H](NC(=O)[C@H](Cc1ccc(O)cc1)NC(=O)[C@H](CCCNC(=N)N)NC(=O)[C@H](CCCNC(=N)N)NC(=O)[C@H](CC(C)C)NC(=O)[C@H](CCC(N)=O)NC(=O)[C@@H](NC(=O)[C@H](CCC(=O)O)NC(=O)[C@H](Cc1ccc(O)cc1)NC(=O)[C@H](CCC(N)=O)NC(=O)[C@H](C)NC(=O)[C@H](CCCNC(=N)N)NC(=O)[C@H](CCC(N)=O)NC(=O)[C@H](CCC(=O)O)NC(=O)[C@H](Cc1cnc[nH]1)NC(=O)[C@@H](NC(=O)[C@H](C)NC(=O)[C@H](Cc1ccc(O)cc1)NC(=O)[C@H](CC(=O)O)NC(=O)CNC(=O)[C@@H]1CCCN1C(=O)[C@H](Cc1ccc(O)cc1)NC(=O)[C@H](CCSC)NC(=O)[C@@H]1CCCN1C(=O)[C@H](CCC(=O)O)NC(=O)[C@H](CC(C)C)NC(=O)[C@@H]1CCCN1C(=O)[C@H](C)N)[C@@H](C)O)[C@@H](C)O)C(=O)N[C@@H](CC(N)=O)C(=O)N[C@H](C(=O)N[C@@H](CC(C)C)C(=O)N[C@H](C(=O)N[C@@H](CCCNC(=N)N)C(=O)N1CCC[C@H]1C(=O)N[C@@H](CCCNC(=N)N)C(=O)N[C@@H](Cc1ccc(O)cc1)C(N)=O)[C@@H](C)O)[C@@H](C)O | -1 | · | · | · | ·
Cc1ccc(C)c(C(=O)C[n+]2cccc(Br)c2)c1 | · | · | · | -7% | -34%
O=C(Nc1cccc(F)c1)/C(=C\c1cccnc1)NC(=O)c1ccco1 | -2 | -1% | -3% | 8%[57.1 µM] | 7%[57.1 µM]
Cc1nc2n(c(=O)c1CCN1CCC(c3noc4cc(F)ccc34)CC1)CCC[C@@H]2O | · | · | · | 0% | 8%
CS(=O)(=O)c1ccc(Cl)c(NC(=O)CCl)c1 | -6 | -4% | -1% | 4%[57.1 µM] | 13µM*
CCCCc1nc2c(c3c1C[C@H](C)OC3)CN(C(=O)COC)CC2 | 1 | · | · | · | ·
N#C/C(=C\c1ccc(N2CCOCC2)c([N+](=O)[O-])c1)c1nc2ccccc2[nH]1 | -5 | 0% | · | -23% | -21%
Cc1ccc(C)c(-n2c(SCC(=O)NCC3CCCO3)nnc2-c2ccoc2C)c1 (stereo not given) | 10 | -22% | 1% | 3% | 28µM*
